# A number with no mark means an inactive call.
# Tests used:
# Experiment in all cases: log2 ratio of Biotin-Ahx-Ub-VS probe labelling (fragment/DMSO); higher = less target engagement (more negative = stronger competition), active = hit call of the paper (q ≤ 0.05, log2 ratio ≤ -1)
# Conditions in all cases: compound concentration: 200 uM; treatment time: 3 h
# ALG13 = target: T1, ALG13 (UniProt Q9NP73)
# T1 sequence (whole entry): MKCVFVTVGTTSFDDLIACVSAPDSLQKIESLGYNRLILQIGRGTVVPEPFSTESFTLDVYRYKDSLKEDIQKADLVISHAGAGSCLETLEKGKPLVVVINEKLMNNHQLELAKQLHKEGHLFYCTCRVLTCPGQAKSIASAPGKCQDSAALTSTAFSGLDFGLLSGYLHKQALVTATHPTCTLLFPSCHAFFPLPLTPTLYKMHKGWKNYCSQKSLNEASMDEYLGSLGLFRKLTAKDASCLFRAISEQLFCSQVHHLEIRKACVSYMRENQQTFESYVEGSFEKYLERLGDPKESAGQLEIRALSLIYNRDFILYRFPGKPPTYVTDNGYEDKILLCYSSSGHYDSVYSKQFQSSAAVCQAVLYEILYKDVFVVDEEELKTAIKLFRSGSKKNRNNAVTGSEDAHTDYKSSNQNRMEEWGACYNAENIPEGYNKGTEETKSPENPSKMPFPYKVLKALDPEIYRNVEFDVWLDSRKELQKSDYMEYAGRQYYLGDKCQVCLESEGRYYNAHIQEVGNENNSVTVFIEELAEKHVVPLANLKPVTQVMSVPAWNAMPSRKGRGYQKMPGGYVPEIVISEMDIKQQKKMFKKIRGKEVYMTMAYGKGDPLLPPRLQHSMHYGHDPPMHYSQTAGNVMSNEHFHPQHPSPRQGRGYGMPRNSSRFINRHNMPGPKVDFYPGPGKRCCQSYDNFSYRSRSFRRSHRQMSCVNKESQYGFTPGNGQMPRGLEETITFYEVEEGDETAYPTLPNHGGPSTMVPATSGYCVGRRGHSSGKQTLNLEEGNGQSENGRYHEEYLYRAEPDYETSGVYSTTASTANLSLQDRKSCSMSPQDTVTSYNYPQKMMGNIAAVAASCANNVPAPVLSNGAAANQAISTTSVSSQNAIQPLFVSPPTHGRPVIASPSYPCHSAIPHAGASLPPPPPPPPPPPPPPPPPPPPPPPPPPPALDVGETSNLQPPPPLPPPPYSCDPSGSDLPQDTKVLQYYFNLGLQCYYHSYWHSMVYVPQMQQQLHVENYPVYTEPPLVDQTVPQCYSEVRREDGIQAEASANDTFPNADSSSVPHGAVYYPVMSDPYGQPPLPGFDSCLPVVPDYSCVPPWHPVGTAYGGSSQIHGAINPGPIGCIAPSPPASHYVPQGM
# Procedure, shortened: (§1)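 HEK293T lysate (495 µg per sample, in Tris/CHAPS/IGEPAL buffer with protease inhibitors) was treated in triplicate with fragment at 200 µM or with DMSO for 3 h. It was then treated with Biotin-Ahx-Ub-VS (0.5 µM final) for 1 h. Labelled DUBs were NeutrAvidin-enriched, digested with LysC and trypsin, and run by diaPASEF LC-MS/MS. Spectronaut label-free quantities were global-median-normalised. Values are average log2 ratios fragment/DMSO by unpaired t-test, using proteins with ≥2 unique peptides.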
# ATXN3 = ATXN3 (UniProt P54252)
# Procedure, shortened: as §1
# BAP1 = target: T2, BAP1 (UniProt Q92560)
# T2 sequence (whole entry): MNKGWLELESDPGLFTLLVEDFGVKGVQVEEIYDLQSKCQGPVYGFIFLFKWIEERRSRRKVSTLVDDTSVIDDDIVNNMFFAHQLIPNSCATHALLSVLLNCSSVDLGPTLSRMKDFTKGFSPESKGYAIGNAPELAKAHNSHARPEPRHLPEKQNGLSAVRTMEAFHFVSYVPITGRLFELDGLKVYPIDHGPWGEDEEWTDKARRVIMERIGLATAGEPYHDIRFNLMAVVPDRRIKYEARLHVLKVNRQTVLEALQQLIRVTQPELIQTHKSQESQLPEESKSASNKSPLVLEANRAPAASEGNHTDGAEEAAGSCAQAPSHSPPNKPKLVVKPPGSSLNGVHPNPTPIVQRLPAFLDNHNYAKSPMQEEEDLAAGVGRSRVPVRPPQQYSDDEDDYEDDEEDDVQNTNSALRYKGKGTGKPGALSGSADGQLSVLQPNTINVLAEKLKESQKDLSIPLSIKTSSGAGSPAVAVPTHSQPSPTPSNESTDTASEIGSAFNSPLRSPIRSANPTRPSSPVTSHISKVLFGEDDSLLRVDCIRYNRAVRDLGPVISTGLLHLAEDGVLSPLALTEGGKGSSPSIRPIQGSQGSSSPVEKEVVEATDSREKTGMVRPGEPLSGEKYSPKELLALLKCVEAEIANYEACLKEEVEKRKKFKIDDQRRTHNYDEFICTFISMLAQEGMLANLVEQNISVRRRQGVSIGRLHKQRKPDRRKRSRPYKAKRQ
# Procedure, shortened: as §1
# EIF3F = EIF3F (UniProt O00303)
# Procedure, shortened: as §1
# EIF3H = EIF3H (UniProt O15372)
# Procedure, shortened: as §1
# FAM105A = target: T3, FAM105A (UniProt Q9NUU6)
# T3 sequence (whole entry): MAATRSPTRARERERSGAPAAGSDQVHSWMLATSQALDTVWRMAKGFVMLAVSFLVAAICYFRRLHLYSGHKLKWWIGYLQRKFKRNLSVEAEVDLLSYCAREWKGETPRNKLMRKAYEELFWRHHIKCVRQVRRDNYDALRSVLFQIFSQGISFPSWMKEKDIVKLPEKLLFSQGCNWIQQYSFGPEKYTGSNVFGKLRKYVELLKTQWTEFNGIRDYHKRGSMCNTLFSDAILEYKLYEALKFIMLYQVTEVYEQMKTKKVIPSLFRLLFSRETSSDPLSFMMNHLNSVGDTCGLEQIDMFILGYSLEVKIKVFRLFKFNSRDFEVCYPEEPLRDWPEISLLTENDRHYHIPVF
# Procedure, shortened: as §1
# OTUB1 = OTUB1 (UniProt Q96FW1)
# Procedure, shortened: as §1
# OTUD4 = target: T4, OTUD4 (UniProt Q01804)
# T4 sequence (whole entry): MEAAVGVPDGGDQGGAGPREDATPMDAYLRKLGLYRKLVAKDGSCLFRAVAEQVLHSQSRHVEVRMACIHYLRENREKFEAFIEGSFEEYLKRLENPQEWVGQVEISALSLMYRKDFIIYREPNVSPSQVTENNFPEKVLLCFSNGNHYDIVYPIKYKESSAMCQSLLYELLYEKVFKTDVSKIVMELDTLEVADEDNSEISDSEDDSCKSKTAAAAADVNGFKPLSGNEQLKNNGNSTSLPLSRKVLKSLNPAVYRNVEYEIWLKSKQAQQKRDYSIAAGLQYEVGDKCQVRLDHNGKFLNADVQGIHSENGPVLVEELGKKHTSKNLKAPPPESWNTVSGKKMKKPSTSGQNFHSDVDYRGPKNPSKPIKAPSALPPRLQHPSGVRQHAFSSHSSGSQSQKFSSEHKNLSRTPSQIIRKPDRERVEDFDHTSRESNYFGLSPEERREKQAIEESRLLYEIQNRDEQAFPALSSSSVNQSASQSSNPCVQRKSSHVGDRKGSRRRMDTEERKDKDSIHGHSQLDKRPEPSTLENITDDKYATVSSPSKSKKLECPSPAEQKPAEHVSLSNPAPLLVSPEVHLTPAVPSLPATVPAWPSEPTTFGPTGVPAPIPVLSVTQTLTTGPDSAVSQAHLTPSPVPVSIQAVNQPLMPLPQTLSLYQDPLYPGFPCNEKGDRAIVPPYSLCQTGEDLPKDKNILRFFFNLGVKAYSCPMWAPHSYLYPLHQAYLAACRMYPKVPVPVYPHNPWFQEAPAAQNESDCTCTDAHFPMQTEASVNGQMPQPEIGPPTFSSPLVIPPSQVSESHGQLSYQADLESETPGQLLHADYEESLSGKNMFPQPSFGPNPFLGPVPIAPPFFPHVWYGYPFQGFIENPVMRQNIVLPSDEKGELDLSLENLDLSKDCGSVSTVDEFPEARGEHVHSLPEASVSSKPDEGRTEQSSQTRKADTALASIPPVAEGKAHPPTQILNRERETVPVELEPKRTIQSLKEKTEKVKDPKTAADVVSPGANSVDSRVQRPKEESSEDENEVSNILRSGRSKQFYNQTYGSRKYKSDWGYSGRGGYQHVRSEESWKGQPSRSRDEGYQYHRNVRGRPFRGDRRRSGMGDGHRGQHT
# Procedure, shortened: as §1
# OTUD5 = target: T5, OTUD5 (UniProt Q96G74)
# T5 sequence (whole entry): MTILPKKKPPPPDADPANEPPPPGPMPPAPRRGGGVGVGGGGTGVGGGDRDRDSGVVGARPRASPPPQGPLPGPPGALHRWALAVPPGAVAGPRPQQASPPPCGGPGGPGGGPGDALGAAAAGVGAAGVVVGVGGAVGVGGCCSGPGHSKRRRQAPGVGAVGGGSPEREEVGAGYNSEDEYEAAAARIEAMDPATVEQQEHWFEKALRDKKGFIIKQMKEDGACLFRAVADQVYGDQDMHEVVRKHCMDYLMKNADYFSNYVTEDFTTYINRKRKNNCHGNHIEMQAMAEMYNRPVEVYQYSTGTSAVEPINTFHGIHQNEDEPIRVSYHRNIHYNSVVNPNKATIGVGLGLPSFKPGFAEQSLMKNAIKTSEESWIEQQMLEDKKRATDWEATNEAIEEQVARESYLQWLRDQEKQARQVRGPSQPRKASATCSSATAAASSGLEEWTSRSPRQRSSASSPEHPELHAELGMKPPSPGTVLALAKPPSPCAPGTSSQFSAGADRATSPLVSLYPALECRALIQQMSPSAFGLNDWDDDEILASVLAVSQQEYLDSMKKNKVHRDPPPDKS
# Procedure, shortened: as §1
# OTUB1, sequence (Q96FW1 whole entry): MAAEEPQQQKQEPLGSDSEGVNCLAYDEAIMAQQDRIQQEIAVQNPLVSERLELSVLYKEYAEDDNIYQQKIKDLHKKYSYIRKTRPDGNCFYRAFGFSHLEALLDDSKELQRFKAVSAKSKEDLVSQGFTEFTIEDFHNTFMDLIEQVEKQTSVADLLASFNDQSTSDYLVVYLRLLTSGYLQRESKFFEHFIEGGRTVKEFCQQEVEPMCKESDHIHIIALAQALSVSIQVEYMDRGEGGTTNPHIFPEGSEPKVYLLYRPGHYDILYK
# EIF3H, sequence (O15372 whole entry): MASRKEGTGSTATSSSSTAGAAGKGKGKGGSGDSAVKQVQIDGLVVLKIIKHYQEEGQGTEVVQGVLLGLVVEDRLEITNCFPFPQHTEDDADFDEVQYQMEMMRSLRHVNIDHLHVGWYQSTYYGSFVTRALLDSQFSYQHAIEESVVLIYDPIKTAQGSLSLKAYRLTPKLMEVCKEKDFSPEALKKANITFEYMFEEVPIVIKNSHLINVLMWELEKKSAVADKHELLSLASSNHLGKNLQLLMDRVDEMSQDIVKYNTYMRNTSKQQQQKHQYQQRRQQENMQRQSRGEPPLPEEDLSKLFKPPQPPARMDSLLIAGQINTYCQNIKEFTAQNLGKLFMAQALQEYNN
# ATXN3, sequence (P54252 whole entry): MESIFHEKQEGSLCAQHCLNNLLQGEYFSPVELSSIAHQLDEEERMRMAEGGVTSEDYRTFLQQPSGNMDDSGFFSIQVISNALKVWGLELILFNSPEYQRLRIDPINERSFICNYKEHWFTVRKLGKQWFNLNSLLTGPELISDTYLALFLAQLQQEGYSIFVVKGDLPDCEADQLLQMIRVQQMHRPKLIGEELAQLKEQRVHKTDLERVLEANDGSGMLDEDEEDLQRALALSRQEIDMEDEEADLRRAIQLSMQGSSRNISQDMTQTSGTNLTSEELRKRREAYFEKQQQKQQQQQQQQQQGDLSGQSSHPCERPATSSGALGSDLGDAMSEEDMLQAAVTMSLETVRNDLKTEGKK
# EIF3F, sequence (O00303 whole entry): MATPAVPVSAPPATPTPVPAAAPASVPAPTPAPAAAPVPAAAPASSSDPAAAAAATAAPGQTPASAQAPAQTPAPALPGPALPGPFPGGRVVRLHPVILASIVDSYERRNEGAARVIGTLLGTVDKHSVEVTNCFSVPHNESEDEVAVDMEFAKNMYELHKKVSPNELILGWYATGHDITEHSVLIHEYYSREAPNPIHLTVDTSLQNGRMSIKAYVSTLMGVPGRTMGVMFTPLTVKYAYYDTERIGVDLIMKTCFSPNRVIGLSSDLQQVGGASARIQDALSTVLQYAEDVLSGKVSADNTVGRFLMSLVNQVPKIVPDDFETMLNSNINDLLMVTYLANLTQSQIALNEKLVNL
structure (smiles),measurement,setting,value
CCC(NC(=O)CCl)c1ccc(Cl)cc1 (centres undefined),log2 ratio of Biotin-Ahx-Ub-VS probe labelling,ALG13,0.101
same,log2 ratio of Biotin-Ahx-Ub-VS probe labelling,ATXN3,-0.139
same,log2 ratio of Biotin-Ahx-Ub-VS probe labelling,BAP1,-2.81 (active)
same,log2 ratio of Biotin-Ahx-Ub-VS probe labelling,EIF3F,-0.0176
same,log2 ratio of Biotin-Ahx-Ub-VS probe labelling,EIF3H,-0.0528
same,log2 ratio of Biotin-Ahx-Ub-VS probe labelling,FAM105A,0.315
same,log2 ratio of Biotin-Ahx-Ub-VS probe labelling,OTUB1,-0.267
same,log2 ratio of Biotin-Ahx-Ub-VS probe labelling,OTUD4,-0.628
same,log2 ratio of Biotin-Ahx-Ub-VS probe labelling,OTUD5,-0.123
